Data published in PubChem BioAssay (NCI).
About 83,000 compounds went through this panel and 20% of them were active in at least one assay; those are over-represented in the sample as a whole.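 Step 1: grow cells in 96-well plates. Step 2: add test compound at a single concentration. Step 3: incubate 48 h. Step 4: record percent growth.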 Unmarked numbers belong to inactive results. Activity calls are given as the source filed them. Rule for the calls: active = growth percent below 10; inactive = the rest.

What was measured:
Assay in all cases: NCI-60 one-dose screen, 48 h (100 = growth as untreated, 0 = no growth, -100 = all killed)
Conditions in all cases: 10 µM unless noted
[1] = tested on: NCI-H23 lung
[2] = tested on: NCI-H226 lung
[3] = tested on: NCI-H322M lung
[4] = tested on: HOP-62 NSCLC
[5] = tested on: NCI-H460 lung
[6] = tested on: NCI-H522 lung
[7] = tested on: A549/ATCC NSCLC
[8] = tested on: 786-0 renal
[9] = tested on: COLO 205 colon
[10] = tested on: DU-145 prostate
[11] = tested on: K-562 leukemia
[12] = tested on: MALME-3M melanoma
[13] = tested on: MDA-MB-231 breast
[14] = tested on: RXF 393 renal
[15] = tested on: SF-268 CNS
[16] = tested on: SF-295 CNS
[17] = tested on: UACC-257 melanoma
[18] = tested on: M14 melanoma
[19] = tested on: HCT-15 colon
[20] = tested on: SF-539 CNS

Compound | growth [1] [%] | growth [2] [%] | growth [3] | growth [4] [%] | growth [5] | growth [6] | growth [7] | growth [8] | growth [9] | growth [10] [%] | growth [11] | growth [12] | growth [13] | growth [14] | growth [15] | growth [16] | growth [17] [%] | growth [18] | growth [19] | growth [20]
CC1CC(C)/C(=N/NC(N)=O)C(C(O)CC2CCC(=O)NC2=O)C1 (stereo unspecified) | 36.1 | 42.3 | 14.4% | 49.3 | 31.7% | 18% | 27.7% | 25% | 42.1% | 37.4 | 40.8% | 35.6% | 46.9% | 38.2% | 34.1% | -9.66% (active) | 54.9 | 34.1% | 37.8% | 
Cc1ccc(C(=O)Nc2ccc(Cl)cc2C(=O)NCc2ccccc2)cc1 | 96.7 | 92.9 | 98.2% | 88.3 | 92.4% | 53.9% | 85.9% | 97.8% | 97.4% | 96 | 30% | 88.9% | 95.8% | 87.4% | 94.2% |  | 85.2 | 74.9% |  | 82.3%
CO[C@H]1/C=C/O[C@@]2(C)Oc3c(C)c(O)c4c(O)c(c(/C=N/N5CCN(C)CC5)c(O)c4c3C2=O)NC(=O)/C(C)=C\C=C\C(C)[C@H](O)[C@@H](C)[C@@H](O)[C@@H](C)[C@@H](OC(C)=O)[C@@H]1C (stereo partly specified) | 96.3 | 84.5 | 112% | 99.4 | 103% | 105% | 97.1% | 96.6% | 103% | 104 | 100% | 105% | 98.5% | 104% | 109% | 98.8% | 103 | 102% | 87.7% | 
Cn1c(=O)c2c(nc(Br)n2CCC(=O)Nc2ccc(F)cc2)n(C)c1=O | 101 | 101 | 106% | 92.4 | 109% | 87.9% | 85.2% | 100% | 112% | 118 | 97.5% | 105% | 102% | 118% | 111% | 104% |  | 96.3% | 108% | 98.7%
N#CCCN(CCO)c1ccccc1 | 104 | 94.6 | 93.7% | 95 | 105% | 80.6% | 98.9% | 96.2% | 104% | 116 | 98.3% | 96.8% | 106% | 105% | 111% |  | 99.8 | 102% | 102% | 104%
COc1ccc(Nc2ccnc(NCCCNc3ccnc4cc(Cl)ccc34)n2)cc1 | 58.1 | 69.6 | 3.32% (active) | 46.9 | -56.5% (active) | -55% (active) | -14.5% (active) | -97.7% (active) | -65% (active) | 22.4 | -19.2% (active) | -81.5% (active) | -73.4% (active) | -90% (active) | -28.6% (active) | -82.2% (active) |  | -91.9% (active) | -54.6% (active) | -100% (active)
O=C(c1ccccc1)c1ccco1 | 99.2 | 106 | 105% | 105 | 105% | 89.3% | 97% | 101% | 109% | 113 | 102% | 108% | 93.6% | 131% | 98.5% |  | 89.3 | 98.7% | 104% | 92.5%
O=C(O)c1ccccc1C(=O)OC1CCCC2CCCC21 (stereo unspecified) | 95.1 | 101 | 115% | 98.2 | 112% | 107% | 101% | 116% | 117% | 103 | 102% | 133% | 121% | 104% | 106% |  | 105 | 115% | 92.1% | 102%
